Source: ChEMBL document CHEMBL3988442, “University of Dundee, Small-Polar-MMV Screening Library” (2021)

The compounds below were run against AMP-activated protein kinase, AMPK (Homo sapiens) (UniProt P54646+O43741+P54619+Q9UGJ0+Q9Y478+Q13131+Q9UGI9) (assay: AMP-dependent Kinase enzyme assay. An in vitro enzyme assay that detects ADP turnover that is directly proportional to AMPK activity. This uses naive AMPK that is activated during the assay with MK-8722). Conditions: 30 µM.
Format: functional
Parameters: scale not given: direction of the effect not stated beside the values

Compound | Percent Effect [%]
CC(CN1CCOC1=O)NC(=O)c1cccc(C#N)c1 (centres undefined) | 11.8
Cc1ccc(CNc2cc3c(cc2Cl)NC(=O)CO3)cc1C | -0.667
CC(C)(C)c1n[nH]cc1CNC1CCC(OCC(F)(F)F)CC1 (centres undefined) | 3.73
O=C(O)c1ccn(-c2ccc(NC(=O)c3ccccc3Cl)cc2)n1 | 5.04
O=C(NCCCc1nnc2ccccn12)c1ccccc1C1CCNC1 (centres undefined) | 1.24
CCOc1ccc2cc(C(=O)NCCC(=O)N(C)C)[nH]c2c1 | -3.77
Cc1cc(F)ccc1N1CCCC(NC(=O)CCCn2ccnc2)C1 (centres undefined) | 8.09
CC(Oc1ccc2c(c1)OCO2)C(=O)N1CCC(c2ncc[nH]2)CC1 (centres undefined) | 4.41
O=S(=O)(c1ccccc1N1CC(n2cccn2)C1)C(F)(F)F | 16
Cc1cc(C)n(CC(C)NC(=O)C2(c3ccccc3F)CC2)n1 (centres undefined) | -3.82
CC(C)(C)NC(=O)CNc1ncccn1 | 91.2
CC(N)C(=O)N1CCC(Oc2cccc(C(F)(F)F)c2)CC1 (centres undefined) | -2.71
CCn1ncnc1C1CC(=O)NCc2nc(N)sc21 (centres undefined) | -18.1
CSc1ccc(OCCN2CCNC(=O)CC2)cc1 | 9.33
O=C(C1CCOC1)N1CCN(CC2CC2)c2ccccc21 (centres undefined) | 5.43
CN(C(=O)c1ccccc1N(C)S(C)(=O)=O)c1ccc(C(C)(C)C)cc1 | 6.59
Cc1cnn(CCNCC(=O)N2CCN(c3ccccn3)CC2)c1 | -14.7
Cc1cc(C)n2c(CNCc3ccc(OC(F)F)cc3)cnc2n1 | -12.4
Cc1ccc(-c2cc(CNC(=O)NC3CCCCNC3=O)on2)cc1 (centres undefined) | -0.304
CCN(Cc1ccoc1)c1ncc(S(N)(=O)=O)s1 | -1.73

Compound | Percent Effect [%]
O=C(NC1CCCC1)N1C[C@H]2CN(c3ccccn3)C[C@@]2(C(=O)O)C1 | 3.09
Cc1cc(CNC(=O)N2CCOC(c3ccccc3Cl)C2)no1 (centres undefined) | -7.62
Cc1ccc(OCC2CCCN(c3cc(C(N)=O)ccn3)C2)cc1 (centres undefined) | 2.7
Cc1nc(CC(C)C)cc(C(=O)N2C[C@@H](N(C)C)[C@H](C(C)C)C2)n1 | -4.31
Nc1nc(O)cc(N2CCC(c3cc(Cc4ccccc4)n[nH]3)CC2)n1 | -82.1
CNc1nc(C(=O)NCC2CCOc3ccccc3C2)cs1 (centres undefined) | 1.74
C1=C(CNC2CCc3ncnn3C2)COc2ccccc21 (centres undefined) | 10.9
COc1ccc([C@@H]2CN(C(=O)CCCc3cn[nH]c3)C[C@H]2N(C)C)cc1 | 2.77
CC(=O)NCc1ccc(C(=O)N2CCCc3c(F)ccc(C)c32)cc1 | -0.0493
CC(=O)NCC(=O)Nc1cc(C)n(-c2ccc(Cl)cc2Cl)n1 | 3.23
Cc1cc(COC(=O)[C@@H]2Cc3ccccc3CN2S(C)(=O)=O)no1 | 27.9
Cc1cc(C2CCCN(CCC(=O)N3CCc4ccccc43)C2)n[nH]1 (centres undefined) | -4.69
CC1(c2nccs2)CCN(C(=O)CCN2CCOCC2)CC1 | 10.7
CN(CC1(CO)CCCC1)c1nc2c(c(=O)[nH]1)Cc1ccccc1OC2 | 6.29
CC(C)NC(=O)c1nc(Cn2c(C(F)(F)F)nc3ccccc32)no1 | 6.13
Fc1ccccc1CN1CCC[C@@H](Cn2nnc(-c3cccs3)n2)C1 | 5.25
CCn1cc(NC(=O)c2cccc(CN3C[C@@H](C)O[C@@H](C)C3)c2)nn1 | 1.85
CCC(NC(=O)C(C)C)c1ccccc1C (centres undefined) | 8.49
COCC(=O)NCc1ccc(-c2ncncc2C(=O)N(C)C)cc1 | 5.99
